Common to all, as to assay: yeast three-hybrid, YBZ-1, SC-Leu-His + 0.5 mM 3-AT, 4 days
What all share (settings): tags: N-Gal4 AD-HA kept; label: inside an RPR1-promoter hybrid RNA with tandem MS2 sites; ssRNA

For one experiment, the target named is PUM1 PUF domain R5-NAV (Homo sapiens, UniProt Q14671 828-1176, C1007N;R1008A;Q1011V). The essentials:
(§1)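 The interaction score is the log change in how often each variant appears, from input to selection. Frequencies came from PCR-amplified, Illumina-sequenced repeat regions of Pumilio-1 PUF domain libraries grown in strain YBZ-1 (LexA–MS2 coat fusion, HIS3 reporter) alongside matching RNA elements. Input plates were SC-Leu and selection plates were SC-Leu-His + 0.5 mM 3-AT, each for four days, and the log2 calculation used a pseudocount of 1 where a variant was absent.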

A further experiment concerns the target PUM1 PUF domain R5-EGE (Homo sapiens, UniProt Q14671 828-1176, C1007E;R1008G;Q1011E). The essentials:
as §1

Another experiment has as its target PUM1 PUF domain R4-LFW (Homo sapiens, UniProt Q14671 828-1176, N971L;H972F;Q975W). The essentials:
as §1

The target of another experiment is PUM1 PUF domain R7-DHV (Homo sapiens, UniProt Q14671 828-1176, S1079D;N1080H;E1083V). The essentials: as §1
The next experiment has as its target T1, PUM1 PUF domain R6-LWG (Homo sapiens, UniProt Q14671 828-1176, N1043L;Y1044W;Q1047G).
T1 sequence: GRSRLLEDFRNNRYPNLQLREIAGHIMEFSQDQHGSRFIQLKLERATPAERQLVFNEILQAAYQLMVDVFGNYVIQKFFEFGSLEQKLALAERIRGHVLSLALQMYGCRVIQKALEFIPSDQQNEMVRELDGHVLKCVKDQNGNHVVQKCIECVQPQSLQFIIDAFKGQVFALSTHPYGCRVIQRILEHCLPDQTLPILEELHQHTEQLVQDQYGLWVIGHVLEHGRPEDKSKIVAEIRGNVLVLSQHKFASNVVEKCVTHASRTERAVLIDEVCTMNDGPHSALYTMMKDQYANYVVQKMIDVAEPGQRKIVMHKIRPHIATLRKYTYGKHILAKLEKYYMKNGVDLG
The essentials:
as §1

The target of the next experiment is T2, PUM1 PUF domain R6-QYS (Homo sapiens, UniProt Q14671 828-1176, N1043Q;Q1047S).
T2 sequence: T1 sequence with L216Q, W217Y, G220S
The essentials:
as §1

The target of another experiment is PUM1 PUF domain R4-SLS (Homo sapiens, UniProt Q14671 828-1176, N971S;H972L;Q975S). The essentials:
as §1

The target of a further experiment is PUM1 PUF domain R3-GHF (Homo sapiens, UniProt Q14671 828-1176, C935G;R936H;Q939F). The essentials: as §1

Consider six sequences from PMC8384837, “Expanding the binding specificity for RNA recognition by a PUF domain”.

Numbering of substitutions follows the chain as printed.

For “GGCUAGAACUAGUGGAUCCCCCGGCGCCCGGCGGCUCGAGCCCGGGUAAGUGUUAAUAGUCUGCAUGCCGCCGGGCGCCAUGCCUGCAGGUCGACUCUAGAAAACAUG”, the binding signal in the experiment with PUM1 PUF domain R5-NAV is 2.55 log2 enrichment (interaction score).

For the sequence “GGCUAGAACUAGUGGAUCCCCCGGCGCCCGGCGGCUCGAGCCCGGGUAAGUGUGAAUAGUCUGCAUGCCGCCGGGCGCCAUGCCUGCAGGUCGACUCUAGAAAACAUG”, the binding signal with PUM1 PUF domain R5-NAV was 1.26 log2 enrichment (interaction score); with PUM1 PUF domain R5-EGE, 2.78 log2 enrichment (interaction score).

Take “GGCUAGAACUAGUGGAUCCCCCGGCGCCCGGCGGCUCGAGCCCGGGUAAGUGUAUAUAGUCUGCAUGCCGCCGGGCGCCAUGCCUGCAGGUCGACUCUAGAAAACAUG”: in the experiment with PUM1 PUF domain R4-LFW, the binding signal is 3.89 log2 enrichment (interaction score).

Regarding “GGCUAGAACUAGUGGAUCCCCCGGCGCCCGGCGGCUCGAGCCCGGGUAAGUUUAAAUAGUCUGCAUGCCGCCGGGCGCCAUGCCUGCAGGUCGACUCUAGAAAACAUG”, the binding signal with PUM1 PUF domain R7-DHV was 5.24 log2 enrichment (interaction score).

“GGCUAGAACUAGUGGAUCCCCCGGCGCCCGGCGGCUCGAGCCCGGGUAAGUGUAAAUAGUCUGCAUGCCGCCGGGCGCCAUGCCUGCAGGUCGACUCUAGAAAACAUG”: the results for the binding signal with PUM1 PUF domain R6-LWG, in the experiment with PUM1 PUF domain R6-QYS and with PUM1 PUF domain R4-SLS were 6.16 log2 enrichment (interaction score), 3.68 log2 enrichment (interaction score) and 2.39 log2 enrichment (interaction score), respectively.

Turning to “GGCUAGAACUAGUGGAUCCCCCGGCGCCCGGCGGCUCGAGCCCGGGUAAGUGUAAUUAGUCUGCAUGCCGCCGGGCGCCAUGCCUGCAGGUCGACUCUAGAAAACAUG”, the binding signal in the experiment with PUM1 PUF domain R3-GHF was 2.21 log2 enrichment (interaction score).
